TDP1 cell CPT = DT40-hTDP1 cell growth loss with CPT. 420,000 compounds, 12% hits. AID 686979. Potency, µM (titrated, usually from 46.2 µM), actives largely listed as inhibitors. chicken DT40 Tdp1-/-;hTDP1 cells + 20 nM CPT, ATP luminescence, 48 h; further: nearly all actives have a fitted effect of over 55% in size
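Chicken DT40 Tdp1-/- cells complemented with human TDP1, 400 cells/well, exposed to compounds plus 20 nM camptothecin for at least 48 h at 37 C; viability read as ATP content by CellTiter-Glo luminescence.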
D3 antag = antagonists of human D3 dopamine receptor; max response, negative = inhibition, %; P35462; D3R cells, DiscoveRx beta-arrestin luminescence, antagonist mode; stronger effect = lower value; 360,000 compounds, 2.5% hits; in the data active means max response below about -50%; inconclusive means no clear call, values can overlap the other calls
Target sequence (P35462 whole entry, looked up): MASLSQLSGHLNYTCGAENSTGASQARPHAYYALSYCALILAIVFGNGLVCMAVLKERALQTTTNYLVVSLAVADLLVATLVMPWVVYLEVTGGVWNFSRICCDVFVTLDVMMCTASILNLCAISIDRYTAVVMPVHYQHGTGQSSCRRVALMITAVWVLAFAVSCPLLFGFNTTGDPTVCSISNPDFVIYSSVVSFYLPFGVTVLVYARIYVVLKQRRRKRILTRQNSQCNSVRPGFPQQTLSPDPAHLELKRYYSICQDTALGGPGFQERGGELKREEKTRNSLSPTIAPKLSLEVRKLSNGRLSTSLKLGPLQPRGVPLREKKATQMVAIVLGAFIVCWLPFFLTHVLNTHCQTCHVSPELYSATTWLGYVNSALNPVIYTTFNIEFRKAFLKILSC
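Cells plated overnight at 1500 cells/well, then exposed to library compounds with dopamine controls for 90 minutes at 37 degrees C. DiscoveRx reagent added for 30–60 minutes at room temperature; luminescence read, quantitative HTS format.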
DT40 TDP1 no CPT = qHTS for Inhibitors of human tyrosyl-DNA phosphodiesterase 1 (TDP1): qHTS in cells in absence of CPT | Potency, µM (top dose mostly 46.2 µM), most hits filed as inhibitors | AID 686978, 2013 | 420,000 compounds, 15% hits | DT40 Tdp1-/- hTDP1 cells, no CPT, ATP luminescence, 48 h; further: nearly all actives have a fitted effect of over 55% in size
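Camptothecin absent (DMSO only). Human TDP1-complemented DT40 knockout cells, 400 cells/well, 37 °C for minimum 48 hr; ATP measured via CellTiter-Glo, 30 min dark incubation, luminescence.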
D3 ag = activates the human D3 dopamine receptor; AID 652048; D3R DiscoveRx beta-arrestin cells, luminescence, 90 min; P35462; max activation, %; 410,000 compounds, 0.58% hits; in the data active means max activation above about 30%
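Agonist-mode cell screen: cells plated at 1500/well and incubated overnight at 37 °C, then exposed to library compounds for 90 min at 37 °C. Detection reagent was added for 30–60 min at room temperature, and luminescence was read.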
ClpP mod = qHTS Assay for Activators of ClpP | ATP-dependent Clp protease proteolytic subunit (Bacillus subtilis (strain 168)), P80244 | purified B. subtilis ClpP, FRET peptide cleavage, 20 min | Potency, µM (series often up to 57.5 µM) | 340,000 compounds, 1.9% hits; active means well fitted falling curve with a large enough effect; inconclusive means small, poorly fitted or top-dose-only effect; inactive means no such curve, though single readings can be large or run the other way; further: the source files actives as falling curves though it sought activators and does not explain the sign; nearly all actives have a fitted effect of over 65% in size
Target sequence (P80244 whole entry, looked up): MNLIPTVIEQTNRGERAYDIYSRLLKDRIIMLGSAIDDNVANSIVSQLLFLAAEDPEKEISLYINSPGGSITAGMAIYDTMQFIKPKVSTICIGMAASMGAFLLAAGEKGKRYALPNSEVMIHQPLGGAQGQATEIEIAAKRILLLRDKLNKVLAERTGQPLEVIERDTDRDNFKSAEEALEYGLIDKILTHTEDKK
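FRET quenching reversal measured ClpP activation: 10 microg/mL B. subtilis ClpP at pH 8 with the FRET-FV decapeptide, read at 430 nm after 320 nm excitation. The 20-min minus 0-min signal was scaled between DMSO/no-enzyme wells and ADEP (5.8 microM final).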
IL1B secr inh = inhibitors of inflammasome signaling (IL-1 beta secretion); THP-1 LPS/ATP IL-1B secretion, AlphaLISA, 16 h; stronger effect = lower value; activity change, % at 57.5 µM; 360,000 compounds, 4.7% hits; AID 743279; in the data active means activity change below about -50%; inconclusive means mostly about -30% to -49%
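THP-1 cells pretreated 1 hr with compounds (up to 57.5 uM final), then stimulated with LPS (250 ng/mL final) plus ATP (1.25 mM final); secreted IL-1B measured by AlphaLISA after 16 hr, decreased signal indicating inhibition.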
Numbers stand for hits; . = inactive; ? = inconclusive; / = no result shown. This is a sample that favours compounds with a hit; in the whole collection about 21% have one here. Unless noted, the call rests on the fitted dose curve; in most records, active means well fitted inhibition curve with a large enough effect; inconclusive means small, poorly fitted or top-dose-only effect; inactive means flat fitted curve, though single readings scatter.

SMILES | TDP1 cell CPT | D3 antag | DT40 TDP1 no CPT | D3 ag | ClpP mod | IL1B secr inh
Cc1cc(-c2ccccc2)cc(-c2ccccc2)[n+]1C | 10.3µM | ? | 8.2µM | . | / | .
CC(C)(C)c1ccc(C(=O)N(Cc2ccc(F)cc2)Cc2ccco2)cc1 | ? | / | ? | . | . | /
Cc1cc(C(=O)COc2ccc3ccc(=O)oc3c2)c(C)n1C | . | . | ? | . | / | ?
CCn1c(CN2CCCCC2)nc2cc(NC(=O)COc3ccc(C(C)(C)C)cc3)ccc21 | 12µM | / | 8.2µM | . | . | /
O=C(NC1CCCCC1)C(c1ccc2ncccc2c1)N(Cc1cccs1)C(=O)c1cccs1 (stereo unspecified) | ? | . | ? | . | . | ?
COc1ccc(-c2ccc3c(N)c(C(=O)Nc4cc(F)ccc4C)sc3n2)cc1 | ? | / | 15µM | . | . | /
O=C(NNC1=C(C(=O)C(F)(F)F)CCC1)c1ccc(Cl)cc1 | ? | . | ? | . | . | .
COc1ccc(NC(=O)CN2CCN(c3ccccc3C)CC2)cc1 | . | . | . | . | / | .
Cc1cc(C)c2c(c1)c1nnc(SCCN3CCCCC3)nc1n2C | ? | ? | 21µM | . | / | -72
CCN(c1ccccc1)c1nc(N)nc(C#N)n1 | ? | / | ? | / | . | /
CCN(CC)C(=O)CSCc1cnn(-c2ccccc2)c1-n1cccc1 | ? | . | 16µM | . | . | .
Nc1c(-c2ccccc2)n[nH]c1-c1ccccc1 | . | . | . | . | 28µM | .
CN(C(=O)Cc1c[nH]c2ccccc12)C(C(=O)Nc1ccc2c(c1)OCO2)c1ccccc1 (stereo unspecified) | . | . | ? | . | . | -67
O=C(CSc1nc2ccccc2s1)N/N=C/c1cc([N+](=O)[O-])ccc1O | ? | -61 | ? | . | / | .
Cc1cccc(N2C(S)=C(C#N)C(=O)NC2c2cccs2)c1 (stereo unspecified) | 15µM | . | 13µM | . | . | .
O=C1C2CCC(C(O)C2)N1Cc1ccccc1 (stereo unspecified) | . | . | . | . | . | .
O=C(Nc1cc(Cl)ccc1O)c1cc2nc(-c3ccc4c(c3)OCO4)cc(C(F)(F)F)n2n1 | . | / | ? | . | . | /
NC(=O)c1nnsc1Sc1c(C(N)=O)nnn1-c1cccc(N)c1 | . | . | . | . | . | ?
O=C(/C=C(\O)c1ccccc1)c1ccccc1O | 16.4µM | / | 8.2µM | / | / | /
COc1ccc(CC(=O)OCC(=O)NC2CCCC(C)C2C)cc1OC (stereo unspecified) | . | . | . | . | . | .
O=C(COC(=O)c1cc([N+](=O)[O-])ccc1N1CCCC1)Nc1ccccc1OC(F)F | ? | ? | 16µM | . | . | .
COC(=O)C1=C(C)NC(C)=C(C(=O)OC)C1c1ccc(-c2cccc(Cl)c2Cl)o1 | ? | . | ? | . | 25µM | ?
Cn1cnnc1SCC(=O)c1ccc2c(c1)NC(=O)CO2 | . | . | . | . | . | .
CC(C)NC(=O)Cn1c(SCC(=O)N2CCc3ccccc3C2)nc2ccccc21 | . | . | . | . | . | .
CC(C(=O)N1CCc2ccccc21)n1cccc1 (stereo unspecified) | ? | . | . | . | . | .
SMILES | TDP1 cell CPT | D3 antag | DT40 TDP1 no CPT | D3 ag | ClpP mod | IL1B secr inh
CCOC(=O)CCCNC(=O)c1cncc(Br)c1 | . | . | . | 31 | . | .
Cc1cccc(N2CCN(C(=O)c3ccc(N4CCCC4=O)cc3)CC2)c1C | 12µM | . | 23µM | . | . | .
Cc1ccc(CNC(=O)Nc2ccc(F)cc2)n1C | . | . | . | . | . | .
C=CCn1c(SCC(=O)NCc2ccco2)nc2sc3c(c2c1=O)CCCC3 | . | . | . | . | . | .
COc1ccc(C(=O)OCc2ccccc2C#N)cc1S(=O)(=O)N1CCOCC1 | . | . | . | . | . | .
N#Cc1ccc(-c2nc3c4ccccc4ccn3c2Cc2ccsc2)cc1 | 13µM | . | 13µM | . | . | .
COc1ccc(NC(=O)Cc2nnc(SCC(=O)NC3CCCCC3)n2C)cc1 | . | . | . | . | . | .
O=C(Nc1nnc(COc2ccccc2F)s1)Nc1ccccc1F | ? | . | 21µM | . | / | .
O=C(CSc1ccc(-c2cccs2)nn1)N1CCCCCC1 | ? | . | 23µM | . | . | .
CCCCC(=O)OC1=C(C(C)=O)N(Cc2ccccc2)S(=O)(=O)c2ccccc21 | ? | / | ? | . | . | /
COCCNc1nc(NCCCN2CCCC2=O)c2sc(-c3ccccc3)cc2n1 | ? | . | ? | . | . | .
COc1cc(S(=O)(=O)NC2CCCCC2C)ccc1F (stereo unspecified) | . | . | . | . | . | .
Nc1nc(-c2ccccc2)c(-c2ccc([N+](=O)[O-])cc2)s1 | ? | . | ? | . | . | .
Cn1c(=O)n(CCCOc2ccc(Cl)cc2)c2ccccc21 | 15µM | . | 18µM | . | . | .
Cc1ccc2c(=O)cc(C(=O)Nc3ccc(S(=O)(=O)N4CCCCCC4)cc3)oc2c1 | . | / | . | . | . | /
CN(Cc1c(F)cccc1Cl)C(=O)CCc1c[nH]c2ccccc12 | ? | . | ? | . | / | .
Cc1cc(Br)ccc1-n1[nH]c(C)c(C=Nc2cccc3nsnc23)c1=O | . | ? | ? | . | / | .
COC(=O)C1=C(C)N(c2ccc(OC)cc2)C(C)=C(C(=O)OC)C1c1ccc(OC)cc1 | 8.2µM | . | 16.4µM | . | . | .
O=C(COc1ccccc1)N[C@@H]1c2ccccc2CC[C@@H]1OCc1ccccc1 | ? | . | . | . | . | .
O=C(Nc1ccc2nc(-c3ccc(Br)o3)[nH]c2c1)c1ccco1 | ? | . | 9.2µM | . | . | .
Cc1ccc(CNc2nc3ccc(Cl)cc3n3nnnc23)cc1 | . | / | . | . | . | /
CCCCNC(=O)CCCN1C(=O)c2ccccc2Sc2ncccc21 | . | / | ? | . | . | /
CC1(C(=O)Nc2ccc3[nH]ncc3c2)CCN1C(=O)C1(c2ccccc2)CC1 (stereo unspecified) | 8.2µM | . | . | . | ? | .
CC12CCC(c3c1nc1ccccc1[n+]3[O-])C2(C)C (stereo unspecified) | ? | . | 18µM | . | . | .
c1csc(-c2nc(NCCCN3CCOCC3)c3ccccc3n2)c1 | ? | . | ? | . | 35µM | .
